# Test results from PubChem BioAssay (NCATS).
# Records with an inconclusive call do not appear. Values without a mark were called inactive. Activity calls are given as the source filed them. The call rests on the fitted dose curve; in most records, active means well fitted inhibition curve with a large enough effect in the signal ratio, with a control signal flat (not every such curve was filed as active); inconclusive means small, poorly fitted or top-dose-only effect, or effect the other way, or a change in a side signal; inactive means flat fitted curve, though single readings scatter; the % refers to the signal ratio.
# Molecular target: Glucocorticoid receptor (Homo sapiens) (UniProt P04150)
# Sequence (P04150 whole entry, looked up): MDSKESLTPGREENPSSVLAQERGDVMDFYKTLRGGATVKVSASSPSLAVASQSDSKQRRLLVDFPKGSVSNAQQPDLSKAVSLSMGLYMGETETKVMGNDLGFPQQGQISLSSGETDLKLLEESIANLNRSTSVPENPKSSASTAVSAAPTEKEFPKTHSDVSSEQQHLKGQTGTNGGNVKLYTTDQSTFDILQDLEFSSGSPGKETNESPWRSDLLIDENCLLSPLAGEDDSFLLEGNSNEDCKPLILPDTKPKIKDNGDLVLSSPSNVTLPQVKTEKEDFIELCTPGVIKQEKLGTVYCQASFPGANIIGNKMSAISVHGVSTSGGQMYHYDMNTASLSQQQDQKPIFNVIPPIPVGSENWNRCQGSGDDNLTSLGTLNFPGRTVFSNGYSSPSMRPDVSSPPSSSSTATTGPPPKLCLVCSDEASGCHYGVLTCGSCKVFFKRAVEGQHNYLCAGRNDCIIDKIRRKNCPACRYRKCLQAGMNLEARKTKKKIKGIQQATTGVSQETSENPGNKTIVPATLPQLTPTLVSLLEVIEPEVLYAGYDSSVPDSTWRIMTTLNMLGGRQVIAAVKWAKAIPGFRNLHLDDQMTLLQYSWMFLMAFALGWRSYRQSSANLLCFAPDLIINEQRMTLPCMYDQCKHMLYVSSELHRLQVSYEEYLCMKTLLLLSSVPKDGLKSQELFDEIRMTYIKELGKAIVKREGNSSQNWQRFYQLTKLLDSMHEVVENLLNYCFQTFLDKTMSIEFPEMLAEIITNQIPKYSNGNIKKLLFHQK
# Experiment: qHTS assay for small molecule antagonists of glucocorticoid receptor signaling (AID 588533)
# Conditions: HeLa MMTV-bla, GRE beta-lactamase ratio, antagonist mode, 18 h; series mostly up to 76.8 µM; activity change, negative = inhibition: at the top concentration
# Excerpt: NIH Chemical Genomics Center [NCGC] U.S. Environmental Protection Agency [EPA] National Institutes of Environmental Health Sciences [NIEHS] National Toxicology Program [NTP] NCGC Assay Overview The Glucocorticoid receptor (GR), a nuclear receptor subfamily member and its natural ligands includes […] etc. The GR is a validated drug target for inflammation. GR ligands such as dexamethasone are clinically available as anti-inflammatory drugs. Glucocorticoids implicate a role in carbohydrate, protein and lipid metabolisms and programmed cell death. They are also a component of many chemotherapy regimens for the treatment of leukemias, lymphomas, and myelomas because of their role in the induction of apoptosis.
# NCGC Assay Protocol Summary Using a beta-lactamase reporter-gene under control of glucocorticoid response element (GRE), a cell-based assay [CellSensor MMTV-bla HeLa cell line assay developed by Invitrogen] was used to measure GR ligands signaling. CellSensor MMTV-bla HeLa cells were used with assay medium containing 1% charcoal/dextran treated FBS, 0.1 mM NEAA, 1 mM sodium pyruvate and 25mM HEPES. The assay was performed in clear bottom black Greiner 1536-well plates. Library compounds were measured for their ability to inhibit the reporter gene activity. Compounds were screened in a titration series in 1536-well format. […] Data was normalized relative to Dexamethasone control (2 nM, 100%), and DMSO only wells (basal, 0%). Concentration-response titration points for each compound were fitted to the Hill equation yielding concentrations of half-maximal inhibition (IC50) and maximal response (efficacy) values. qHTS protocol for GR beta-lactamase assay in antagonist mode [Step] [Parameter] [Value] [Description] 1. Reagent; 5 uL; 1500 cells/well 2. Incubation; 37 C for 3-5 hrs 3. Compounds; 23 nL; 0.59 nM to 92 uM 4. […] Agonist (Stimulator); 1uL; Dexamethasone at 2 nM (final) concentration 6. Incubation; 37 C for 18 hrs 7. Detection reagent; 1 uL of CCF4-dye 8. Incubation; RT for 2 hrs 9. Detection; Fluorescence; Envision plate reader
# On the % scale 0 is the no-effect control and ±100 the full control effect.
SMILES,"activity change, negative = inhibition",outcome
CCCC=O,9.2%,
O=[N+]([O-])c1ccc(Cl)cc1Cl,-21%,
Cc1ccc(CO)cc1,-18.5%,
CCCCCCCCCCCCC1CO1 (stereo not given),-1.17%,
Fc1ccccc1,-8.62%,
CCOCC(=O)O,-1.34%,
CC(C)(O)C(=O)O,17.3%,
CC#N,13.4%,
O=Nc1ccc(NO)cc1,11.3%,
c1ccc2n[nH]nc2c1,11.3%,
CCCCC/C=C/C=C/C=O,,inactive
CC(=C/C=C/C(C)=C/C=C/C=C(C)/C=C/C=C(C)/C=C/C(=O)O)/C=C/C(=O)O,21.9%,
CC(C)C(C)C,26.4%,
C=Cc1ccccn1,7.06%,
Cc1cccc(Br)c1,13.4%,
C=CCOC(=O)COCCC(C)C,9.64%,
C=C(C)OC(C)=O,10.4%,
C1CCC2OC2C1 (stereo not given),-4.73%,
Nc1nc(-c2ccccc2)cs1,-3.12%,
C[C@@H]1O[C@@H](O[C@@H]2[C@@H](O)[C@H](OCCc3ccc(O)c(O)c3)O[C@H](CO[C@@H]3O[C@H](CO)[C@@H](O)[C@H](O)[C@H]3O)[C@H]2OC(=O)/C=C/c2ccc(O)c(O)c2)[C@H](O)[C@H](O)[C@H]1O,-5.79%,

SMILES,"activity change, negative = inhibition",outcome
Nc1nc(CC(=O)O)cs1,1.09%,
O=Cc1cccc(Br)c1,8.11%,
C1CCCC1,-1.28%,
Cc1ccc(C)o1,-14.9%,
COc1ccc(OC)cc1,-2.15%,
O=C(O)c1ccc(CO)o1,5.52%,
Nc1nc2ccccc2[nH]1,6.35%,
C=Cc1ccc(C=C)cc1,10.7%,
CC(C)=CCl,-2.77%,
O=C1CCC(=O)O1,21.6%,
CC(=O)c1nccs1,-12%,
Cc1ccc(Br)cc1,-17%,
O=[N+]([O-])c1c(Cl)cc(Cl)cc1Cl,-6.16%,
O=C(O)c1ccc(C(=O)O)cc1,,inactive
O=[N+]([O-])c1cccc(C(F)(F)F)c1,18%,
CCCCOCCOCCOCCCC,-0.326%,
O=C1OC(=O)c2cc([N+](=O)[O-])ccc21,-17.7%,
O=C(O)c1ccccc1C(=O)O,0.932%,
CCCCC(=O)N(C)C,3.11%,
O=CNc1ccccc1,4.57%,
